According to ChEMBL document CHEMBL3988442, “University of Dundee, Small-Polar-MMV Screening Library” (2021):
About 13,000 (27%) of roughly 48,000 compounds showed an effect of 50% or more. The list shows a part of the results.

Test system: Wolbachia pipientis
Assay: Anti-Wolbachia Cell-Based Screen
Type: functional
Parameters: scale not given: in the data most compounds retested in dose-response had high values
Settings: 5 µM

SMILES	Percent Effect
O=C(O)Cc1cnc(-c2c(Cl)cccc2Cl)s1	122.5%
CO[C@H]1C[C@@H](O)C12CCN(CCOc1ccc(Cl)cc1)CC2	86.28%
c1cnc(N2C[C@H]3CCC[C@@H](CN4CCCC4)[C@H]3C2)nc1	-23.6%
CN1CCOCC12CCN(c1nncs1)CC2.O=C(O)C(F)(F)F.O=C(O)C(F)(F)F	6.857%
CC(=O)N1C[C@H](NC(=O)c2csc(C(C)C)c2)[C@@H](C(C)C)C1	-7.601%
O=C(c1cncc(N2CCCC3(CCNCC3)CC2)n1)N1CCCCC1	3.422%
CN(C)C(=O)N1CCC(c2nc3ccc(N4CCCC4)cn3n2)CC1.O=C(O)C(F)(F)F	-5.461%
CCc1nc(CC(=O)N2CCOCC2c2ncon2)cs1 (stereo unspecified)	-4.331%
CN(C)c1nccc(C2CCN(C3CCCCC3O)CC2)n1 (stereo unspecified)	139.6%
CC(C)c1nc(C(=O)N2CCc3ccccc3C2C(=O)O)cs1 (stereo unspecified)	-0.5058%
Cc1noc(C(C)C)c1C(=O)NCCN1CCOCC1	72.1%
Cc1cnc2c(C(=O)N(C)Cc3cc(C4CC4)[nH]n3)cnn2c1	88.43%
CCc1ccc(CN2CCC3(CC2)C(=O)N(C)CCN3CC)cc1	-23.08%
Cc1nc(C(=O)N2CCC(c3cc(CCO)n(C)n3)C2)co1 (stereo unspecified)	113%
COCc1noc(C2(c3ccc(Br)cc3)CCOCC2)n1	-15.05%
Cc1cnc2c(S(=O)(=O)NC(=O)C(C)OCC3CC3)cccc2c1 (stereo unspecified)	-0.9774%
COCCCS(=O)(=O)N1CCN(C(=O)CO)CC1	-3.721%
CC(=O)NCCC(=O)Nc1cccc(N2CCN(CC3CC3)CC2)c1	8.668%
O=C(N1CCCO1)[C@@]12CCO[C@@H]1CCN(Cc1ccc(F)cc1)C2.O=C(O)C(F)(F)F	99.96%
CN(C)C(=O)NCc1ncn2c1CN(Cc1ccco1)CCC2.O=C(O)C(F)(F)F	-2.342%
O=C(NCCc1nnc2n1CCC2)NCC1(c2ccc(F)cc2)CC1	123.4%
Cc1ccc(CN2CCOC3(CCN(CC4CCOC4)CC3)C2)cc1.O=C(O)C(F)(F)F.O=C(O)C(F)(F)F (stereo unspecified)	104.9%

SMILES	Percent Effect
CCc1nc(C)c(CN2CCCC(c3nn(C)c(=O)n3CC)C2)[nH]1 (stereo unspecified)	1.561%
N#Cc1cnn(C(=O)COc2ccccc2F)c1N	-3.189%
Cc1ccc(S(=O)(=O)N2CCN(CCCO)CC2)s1	107%
Cc1ccc(-c2n[nH]cc2CNCC2CCS(=O)(=O)C2)o1 (stereo unspecified)	-39.75%
Cc1csc(N2CCN(CCCN3CCCC3=O)CC2)n1	-4.511%
CCCc1n[nH]c(C2CN(CCNS(=O)(=O)CC)CCO2)n1 (stereo unspecified)	14.03%
CC(O)CN1CCN(Cc2coc(-c3ccc(Cl)cc3)n2)CC1 (stereo unspecified)	105.9%
CNCc1cc(F)ccc1Oc1ccc(Cl)cc1	118.2%
COCCCC(=O)Nc1[nH]nc(-c2ccncc2)c1C	2.915%
CC(C)N1CCC(NC(=O)NC2CCOc3ccc(Br)cc32)CC1 (stereo unspecified)	4.745%
O=C(O)c1ccc(S(=O)(=O)Nc2ccc(Cl)c(F)c2)c(F)c1	4.995%
CN(C)C(C(=O)N1CCC(N2CCSCC2)CC1)c1ccccc1F (stereo unspecified)	11.01%
CCSc1ncc(CN2CCN(c3ncc(C)c(N)n3)CC2)cn1	-0.8762%
CCOCCC(=O)N1C[C@H]2CC[C@@H]1CN(c1ncccn1)C2	22.34%
Cn1cnnc1-c1cncc(NCc2ccccc2Br)c1	9.077%
O=C(O)C(F)(F)F.c1cc(CN2CCCn3cnc(COCC4CC4)c3C2)co1	3.975%
CCCN(C(=O)c1cnc(C)cn1)c1nc2c(s1)CCc1c-2cnn1C	90.09%
CC(C)N1CCC2(CC1)CC(CC(N)=O)c1ccc(F)cc12.O=C(O)C(F)(F)F (stereo unspecified)	14.5%
COCCN1CCN(CC(=O)N(C)Cc2ccsc2)CC1C (stereo unspecified)	9.964%
CC(C)c1cc(C2CCCN2Cc2nc(-c3ccco3)no2)no1 (stereo unspecified)	-36.51%
CCc1nsc(N2CCN(C(=O)COc3ccccc3)CC2)n1	-3.89%
O=C(CCCc1cn[nH]c1)N1C[C@@H](CN2CCCCCC2)[C@@H](CO)C1	0.3132%

SMILES	Percent Effect
CC(C)n1cnc2c(-c3cccnc3)nc(C3CCNCC3)cc21.Cl.Cl	-47.69%
Cc1ncsc1CN1CC[C@H]2OCC[C@@]2(C(=O)N2CCCC2)C1	-2.591%
NC(=O)CC1CCN(C(=O)c2csc(-c3ccccc3F)n2)CC1	-1.67%
COc1ccc(OC)c2c(C)cc(N(C)CCCO)nc12	19.89%
COCc1nc(C(=O)N2CCCC(n3ccnc3C)C2)cs1 (stereo unspecified)	95.68%
O=C(C1CCS(=O)(=O)C1)N1CCN(c2cnccn2)CC1 (stereo unspecified)	-8.289%
CN(C)C[C@H]1OC[C@@H]2CN(C(=O)NCc3cccnc3)CC[C@@H]21.O=C(O)C(F)(F)F.O=C(O)C(F)(F)F	-2.462%
Fc1ccc(-c2cnc(CNC3CCc4ncnn4C3)o2)cc1 (stereo unspecified)	7.148%
CC(C)CN1C(=O)C2(CCCC2)NC1c1c[nH]nc1-c1cccnc1 (stereo unspecified)	-9.401%
O=C(NCC1CC1)[C@@H]1C[C@@H]2CCN(Cc3ccccc3)C[C@H]2O1	100.1%
CC(=O)c1cccc(OCCCC(=O)N(C)CCc2ccncc2)c1	5.185%
Cc1ccccc1C(=O)Nc1cnn(CC(=O)NC2CCCC2)c1	-2.578%
CC(C)=CCn1ncc(N2CCOCC2)cc1=O	1.937%
CC(C)(C)C(=O)N1CCC2(CC1)CC(Oc1ccccc1)CO2 (stereo unspecified)	-1.342%
CC(C)[C@@H](C)NC(=O)N1CCn2nc(C(=O)NCCN(C)C)cc2C1	-12.94%
Cc1ncnc(NCc2cc3n(n2)CCCN(S(C)(=O)=O)C3)c1C	3.244%
CNS(=O)(=O)c1cccc(C(C)NCc2ccc(F)c(F)c2)c1 (stereo unspecified)	18.96%
CCn1c(C)nnc1CN(C)C1CCN(Cc2nnc(C3CC3)o2)C1 (stereo unspecified)	99.37%
Cl.Cl.c1csc(N2[C@H](Cn3cncn3)C[C@@H]3CNCC[C@@H]32)n1	3.496%
Cc1cnn(CC(C)NCC(=O)NCCc2cccs2)c1 (stereo unspecified)	-55.8%
Cc1nc(C)c(CC(=O)Nc2ncc(C)s2)c(=O)[nH]1	-6.358%
CC(C)Nc1nc(N2CCCC2)nc2c1CCN(S(C)(=O)=O)CC2.O=C(O)C(F)(F)F.O=C(O)C(F)(F)F	110.6%
